Reference: PubChem BioAssay (NCI)
Several values for one entry are separate records, joined by “and”; a condition that tells them apart may be missing. Equal entries are not always repeated. The panel holds about 83,000 compounds, 20% with a hit somewhere; the sample as a whole holds those more often.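 A percent growth of 40 corresponds to 60% growth inhibition; 0 means no net growth; -100 means all cells died. Active threshold: below 10.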 Activity calls are given as the source filed them.

test system: MDA-MB-468 breast; assay: NCI-60 one-dose screen, 48 h (100 = growth as untreated, 0 = no growth, -100 = all killed); settings: 10 µM unless noted

| SMILES | growth |
| --- | --- |
| CCC1=CCC[C@@]2(C)CCC[C@@]3(C)CCCC(C)(C)[C@]1([O-])[O+]32 | 94.5% (inactive) |
| COc1ccc2cc(C(=O)c3coc4ccc(O)cc34)ccc2c1 | 126% (inactive) |
| O=C(COc1ccc(-c2nc3cc(Cl)c(Cl)cc3[nH]2)cc1)N=Nc1c(O)[nH]c2ccc(Cl)cc12 | 68.5% (inactive) |
| O=C1c2ccccc2C(=O)c2sc(Nc3ccc(Cl)cc3)nc21 | 28.6% (inactive) |
| COc1ccc(CNCCN2C(=O)c3ccc4c5c(ccc(c35)C2=O)C(=O)N(CCNCc2ccc(OC)c(OC)c2OC)C4=O)c(OC)c1OC | -87.2% (active) |
| COc1ccc(-c2nc3ccccn3c2-c2nc3ccc(Cl)cc3[nH]2)cc1 | 77.7% (inactive) |
| O=C1C(Cl)=C(Nc2ccc3c(c2NC2=C(Cl)C(=O)c4ccccc4C2=O)C(=O)c2ccccc2C3=O)C(=O)c2ccccc21 | 5.98% (active) |
| Cc1nc2ccccc2n1CC1C(=O)NC(=O)NC1=O | 107% (inactive) |
| CS(=O)(=O)c1cccc(-c2c(-c3cccc(OS(N)(=O)=O)c3)nc3sccn23)c1 | 104% (inactive) |
| CCCCCN(CCCCC)CCCNc1c2c(nc3ccc(Cl)cc13)CCCC2 | 8.01% (active) |
| COc1c(Cl)c2c(c(OC)c1OC)-c1ccc(SC)c(=O)cc1[C@@H](NC(=O)OCC(F)(F)F)CC2 | -15.5% (active) |
| O/N=C1\CCC2CCCCC2C1 (stereo not given) | 105% (inactive) |
| CC(=O)OCC1O[C@@H](OC(C)=O)[C@@H](NC(=O)NS(=O)(=O)c2ccccc2)C(OC(C)=O)[C@@H]1OC(C)=O (stereo not given in full) | 107% (inactive) |
| Cc1ncsc1CCO | 99.2% (inactive) and 107% (inactive) |
| CC1(c2ccc(Cl)cc2)OC(=O)CC(=O)O1 | 109% (inactive) |
| CCCCCCCNc1nc(C=O)ncc1-c1ccc(C(F)(F)F)cc1 | 103% (inactive) |
| CCCCCCNC(=O)Oc1ccc(/C(=C(/C)Cc2ccc(OC)cc2)c2ccc(OCCCN(C)C)cc2)cc1 | -17.3% (active) |
| OC(CBr)CCBr (stereo not given) | 97.4% (inactive) |
| Cc1cc(C)c(/C=C2\C(=O)Nc3ccc(NC(=O)CCCCCCC(=O)NO)cc32)[nH]1 | 13% (inactive) |
| N#C/C(=C\c1ccc(C(F)(F)F)cc1)c1cc2ccccc2[nH]1 | 96.9% (inactive) |
| Cc1cc(Br)c(C)cc1Br | 92.2% (inactive) |
| COC(=O)/C=C1\SC(=Nc2ccc(C(F)(F)F)cc2)N(CCc2c[nH]c3ccccc23)C1=O | -66.3% (active) |
| O=C1NC(=O)C(=Cc2cn(Cc3ccccn3)c3ccccc23)C(=O)N1 | -51.2% (active) |
| CC1Cc2ccc(OCCN(C)C)cc2C1=O (stereo not given) | 96.2% (inactive) |
| O=C(Nc1ncc(Cc2cc(C(F)(F)F)ccc2Cl)s1)c1cccs1 | -0.706% (active) |
